Compounds with a hit are over-represented: about 2.1% of the library has one in this group of screens.
Rin1 Abl inh – inhibitors of human Rin1-Abl protein interaction. 360,000 compounds, 0.4% hits. AID 588664. inhibition, % at 7.35 µM. TR-FRET Rin1/Abl binding, biochemical; in the data active = inhibition above about 5%, passing the limit was not always enough
Target sequence (P00519 whole entry, looked up): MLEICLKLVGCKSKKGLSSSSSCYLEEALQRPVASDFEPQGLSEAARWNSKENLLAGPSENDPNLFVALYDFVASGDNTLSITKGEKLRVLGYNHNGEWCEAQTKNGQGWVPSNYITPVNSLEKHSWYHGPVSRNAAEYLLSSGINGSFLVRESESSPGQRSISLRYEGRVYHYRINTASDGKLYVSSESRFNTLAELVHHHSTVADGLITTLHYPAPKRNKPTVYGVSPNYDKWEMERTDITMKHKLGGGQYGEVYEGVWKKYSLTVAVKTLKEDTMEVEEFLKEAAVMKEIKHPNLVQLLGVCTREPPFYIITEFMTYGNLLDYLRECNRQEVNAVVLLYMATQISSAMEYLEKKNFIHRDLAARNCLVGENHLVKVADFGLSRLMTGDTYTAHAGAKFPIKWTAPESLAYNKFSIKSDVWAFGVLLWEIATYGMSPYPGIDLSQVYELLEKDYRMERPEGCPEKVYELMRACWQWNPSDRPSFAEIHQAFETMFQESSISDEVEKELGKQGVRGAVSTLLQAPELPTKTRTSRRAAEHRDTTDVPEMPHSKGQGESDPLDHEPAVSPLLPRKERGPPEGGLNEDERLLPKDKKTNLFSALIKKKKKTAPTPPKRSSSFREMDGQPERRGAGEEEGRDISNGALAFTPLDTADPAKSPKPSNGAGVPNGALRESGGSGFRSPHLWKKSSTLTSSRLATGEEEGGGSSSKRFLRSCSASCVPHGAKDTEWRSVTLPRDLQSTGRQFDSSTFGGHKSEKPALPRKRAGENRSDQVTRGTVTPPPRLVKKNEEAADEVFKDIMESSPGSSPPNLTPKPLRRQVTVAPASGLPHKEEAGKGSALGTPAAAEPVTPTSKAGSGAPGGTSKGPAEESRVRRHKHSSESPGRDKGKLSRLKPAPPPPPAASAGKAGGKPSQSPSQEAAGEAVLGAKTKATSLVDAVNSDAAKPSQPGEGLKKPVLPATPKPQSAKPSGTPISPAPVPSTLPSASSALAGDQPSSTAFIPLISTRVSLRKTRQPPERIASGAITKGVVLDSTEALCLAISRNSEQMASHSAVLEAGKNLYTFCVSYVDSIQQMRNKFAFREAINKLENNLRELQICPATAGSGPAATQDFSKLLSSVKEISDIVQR
Target sequence (Q13671 whole entry, looked up): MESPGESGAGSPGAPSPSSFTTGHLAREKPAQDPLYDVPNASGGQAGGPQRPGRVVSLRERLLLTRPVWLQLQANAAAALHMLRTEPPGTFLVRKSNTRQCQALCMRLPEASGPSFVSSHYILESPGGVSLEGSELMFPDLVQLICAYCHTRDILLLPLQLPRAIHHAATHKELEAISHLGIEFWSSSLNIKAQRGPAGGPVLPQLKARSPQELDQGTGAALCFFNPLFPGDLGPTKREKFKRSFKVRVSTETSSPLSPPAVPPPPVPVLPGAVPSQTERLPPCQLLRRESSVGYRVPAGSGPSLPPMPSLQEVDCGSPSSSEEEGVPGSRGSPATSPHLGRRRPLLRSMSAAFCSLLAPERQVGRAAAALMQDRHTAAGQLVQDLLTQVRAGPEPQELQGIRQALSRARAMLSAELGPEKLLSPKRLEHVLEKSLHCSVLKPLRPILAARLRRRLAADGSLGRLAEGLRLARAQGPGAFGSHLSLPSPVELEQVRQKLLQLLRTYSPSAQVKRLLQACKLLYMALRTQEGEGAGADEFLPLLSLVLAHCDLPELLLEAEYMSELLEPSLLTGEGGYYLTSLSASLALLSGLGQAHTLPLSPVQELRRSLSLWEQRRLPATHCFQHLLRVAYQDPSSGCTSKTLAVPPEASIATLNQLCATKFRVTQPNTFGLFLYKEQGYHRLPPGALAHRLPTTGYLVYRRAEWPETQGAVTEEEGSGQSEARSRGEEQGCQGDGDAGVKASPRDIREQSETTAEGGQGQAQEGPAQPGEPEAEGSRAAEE
Calb FLC – affects C. albicans growth with fluconazole; growth inhibition, % (concentration not given with the values); 300,000 compounds, 0.57% hits; C. albicans CaCi-2 (fluconazole-resistant clinical isolate) + fluconazole, Alamar Blue growth, 48 h;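 active = growth inhibition above about 58% in most replicates, limit read from the data, passing the limit was not always enough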;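 note: all wells also contain fluconazole at 8 µg/ml as a sub-toxic cotreatment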
PfM18AAP inh – blocks P. falciparum M18 aspartyl aminopeptidase. 290,000 compounds, 1.2% hits. AID 1822. inhibition, % at 7.35 µM. recombinant PfM18AAP, H-Glu-NHMec fluorogenic cleavage;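 active = inhibition above the campaign mean inhibition over all tested compounds plus 3 SD, cut at about 28% in these data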
Fh CTSL1 inh – cathepsin L1 inhibition, PFM18AAP counter-screen | 300,000 compounds, 0.49% hits | AID 1906 | inhibition, % at 5.96 µM | recombinant F. hepatica cathepsin L1, Z-Leu-Arg-MCA fluorescence;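 active = inhibition above the mean of all tested compounds plus 3 SD, set per screening campaign, cut at about 17% in these data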
Numbers stand for hits; . = inactive; / = not tested or not shown.

SMILES	Rin1 Abl inh	Calb FLC	PfM18AAP inh	Fh CTSL1 inh
CCN1CCCC1CNC(=O)c1ccc2c(c1)N(Cc1cccc(Cl)c1)C(=O)c1ccccc1S2(=O)=O (centres undefined)	.	.	.	.
CCCCc1ccc(NC(=S)N2CCCC2)cc1	.	.	.	/
O=C(Cc1ccc(O)cc1)N/N=C/c1cccnc1	.	102	.	/
Clc1ccc(CNc2ccc(CNc3ncn[nH]3)cc2)cc1	.	.	36.5	.
Cc1ccc2nc(SCc3cn4cccnc4n3)[nH]c2c1	.	.	.	.
COc1ccc(CN2[C@@H](CC(C)=O)c3cc(C(F)(F)F)ccc3S2(=O)=O)cc1	.	.	/	17
C/C=C\C(=O)Nc1cccc(C2=NOC3(C2)C[C@H](C(N)=O)N(C(=O)Cc2ccc([N+](=O)[O-])cc2)C3)c1 (some centres undefined)	.	.	/	.
CCc1ccccc1Oc1ccc(S(=O)(=O)N2CCN(C)CC2)cn1	.	.	/	.
CCC1=C(OC(=O)N(CC)CC)N2C(=O)OC(=NCC(=O)OC)[C@]2(Cc2ccccc2)[C@H]2C1=CC[C@H]1C(=O)N(c3ccccc3)C(=O)[C@H]12	.	.	/	.
CCCCCCn1c(-c2cccs2)n[nH]c1=S	.	.	.	.
CCN(CC)CCCNC1=C(Cl)C(=O)c2ccccc2C1=O	.	.	.	17.0
Cc1ccccc1S(=O)(=O)N(C)C[C@@H]1OCc2cnnn2CCCC(=O)N([C@@H](C)CO)C[C@H]1C	.	/	/	/
O=C(Nc1cccc2ccccc12)c1ccc([N+](=O)[O-])o1	.	86	.	.
Cc1c(C(=O)N2CCOCC2)sc(NC(=O)CCl)c1C#N	.	.	.	17
Cc1ccc(-c2nc(Nc3cccc(O)c3)c3ccccc3n2)cc1	.	.	.	.
Cc1cccc(NC(=O)c2ccccc2NC(=O)c2ccccc2)n1	.	.	.	.
CC(C)CC(NC(=O)C1CCC(C)CC1)C(=O)NCc1ccco1 (centres undefined)	.	.	.	22.7
CCCCCc1ccc(OCCCC[n+]2cccc(C)c2)c(CCCCC)c1	.	106	.	.
CCC(CC)=NNc1cccc([N+](=O)[O-])c1	.	.	.	.
Cc1ccc(S(=O)(=O)N(CC(=O)Nc2cccc(C(F)(F)F)c2)C(=O)N2CCN(C)CC2)cc1	.	.	/	.
O=C(COc1ccc([N+](=O)[O-])cc1)NNC(=S)NC(=O)c1ccc(Br)cc1	.	95	.	.
Cc1ccc(SCCC(=O)N/N=C/c2ccccc2O)cc1	.	92	.	.
CN(C(=O)COC(=O)c1ccc2ccccc2n1)c1ccccc1	.	/	/	/
CC(C(=O)Nc1cc([N+](=O)[O-])ccc1Cl)N1CCN(c2ccc(O)cc2)CC1 (centres undefined)	.	.	28.9	.
O=C1/C(=C\c2cc([N+](=O)[O-])ccc2O)SC(=S)N1Cc1ccc(Cl)cc1	.	85.5	.	.
SMILES	Rin1 Abl inh	Calb FLC	PfM18AAP inh	Fh CTSL1 inh
CCOC(=O)c1c2c(n(C)c1C)C(=O)C(=O)c1ccc(Br)cc1-2	.	.	.	66
CC(=O)c1ccc(NC(=O)C2(c3ccccc3)CCOCC2)cc1	.	.	.	.
COc1ccc(/C=N/NC(=O)CCN2CCN(c3ccccc3)CC2)c(OC)c1OC	.	.	.	.
CN(C)CCCNc1cc(C(C)(C)C)nc2c(-c3ccc(Cl)cc3)cnn12	.	95	.	.
CCC1CCC(C(=O)NC(C(=O)NCCN2CCOCC2)C(C)C)CC1 (centres undefined)	.	.	.	30
CN(Cc1ccc(F)cc1)C(=O)c1cccc(OCc2ccccc2)c1	.	.	.	.
COc1ccc(C2=NN(C(=O)CSc3nnc(-c4ccccc4F)o3)C(c3ccco3)C2)cc1 (centres undefined)	.	.	.	.
CC[n+]1c(/C=C/Nc2ccccc2)sc2ccccc21	.	.	30	.
CC(NC(=O)c1cccc(S(=O)(=O)N2CCN(Cc3ccccc3)CC2)c1)c1ccccc1Cl (centres undefined)	.	/	/	/
CCN(CC)S(=O)(=O)c1cc(C(=O)N=c2sccn2C)ccc1OC	.	.	.	.
CCN(c1ccccc1)c1nc(C#N)nc(N(CC)c2ccccc2)n1	.	.	.	30
Cc1cc2c(c(=O)n1CCCn1ccnc1)C(c1ccco1)C(C#N)=C(N)O2 (centres undefined)	.	.	28	.
CCOc1ccc(NC(=O)c2ccc(NS(=O)(=O)c3cccs3)cc2)cc1	.	.	.	.
CC(C)CC(=O)Nc1ccc2c(c1)nc(CCN1CCOCC1)n2C	.	.	.	.
CC(C)CC(NS(=O)(=O)c1ccc2c(c1)oc(=O)n2C)C(=O)N1CC=C(c2ccccc2)CC1 (centres undefined)	.	/	.	77.5
NC(=O)COc1cccc2cccnc12	.	.	.	.
Cc1sc(/N=C/c2ccccc2O)c(C#N)c1C	/	.	36	.
O=C1CCC(=O)N1c1cccc(OS(=O)(=O)c2ccccc2)c1	.	.	36	.
Cc1cc(C)nc(OC(C(=O)O)C(OCCc2ccccc2)(c2ccc(F)cc2)c2ccc(F)cc2)n1 (centres undefined)	.	.	.	.
Cc1ccc(NC(=O)c2ccc([N+](=O)[O-])o2)cc1C	.	117	.	.

Bioassay records from PubChem BioAssay.
